Screens deposited in PubChem by several laboratories.
This is a sample that favours compounds with a hit; in the whole collection about 1.9% have one here.
p47phox inh: blocks human p47phox regulatory protein of NADPH oxidases; P14598; p47phox/p22phox peptide binding, fluorescence polarization, 2 h; inhibition, % at 24.7 µM; actives 0.53% (n = 220,000); AID 1274;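 active = inhibition above about 30%, limit read from the data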;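 also: 0% = p47phox with labelled peptide and 100% = labelled peptide alone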
ZTA DNA inh: counter-screen for EBNA-1 inhibitors: inhibitors of Epstein-Barr virus ZTA. P03206. ZTA-DNA binding, fluorescence polarization. inhibition, % at 11 µM. actives 0.15% (n = 320,000); in the data active = inhibition above about 33%
PG9 binder: binds the HIV-1 gp120 antibody PG9; TR-FRET gp120-PG9 antibody binding; inhibition, % at 6.7 µM; actives 0.43% (n = 360,000); in the data active = inhibition above about 8.5%
aDG glyco act: increases alpha dystroglycan glycosylation. actives 0.22% (n = 360,000). activation, % at 10 µM. Pro5-aDG cells, alpha-DG glycosylation AlphaScreen (IIH6); 0% Pro5, 100% B10-LARGE cell signal;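 active = activation of at least 8% versus controls, or a plate z-score of at least 8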;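 also: Pro5 are CHO cells carrying HIG-tagged alpha-DG that lacks glycosylation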
NR1D1 modulator: modulates human Rev-erb alpha binding to DNA; Rev-erbα–FITC-DNA binding, fluorescence polarization, 90 min; actives 0.79% (n = 370,000); activity, % at 10 µM; P20393;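 active = activity above about 14%, limit read from the data; passing the limit was not always enough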;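 also: 0% = DMSO wells with 35 nM protein and 100% = DMSO wells with 750 nM protein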
Target sequence (P20393 whole entry, looked up): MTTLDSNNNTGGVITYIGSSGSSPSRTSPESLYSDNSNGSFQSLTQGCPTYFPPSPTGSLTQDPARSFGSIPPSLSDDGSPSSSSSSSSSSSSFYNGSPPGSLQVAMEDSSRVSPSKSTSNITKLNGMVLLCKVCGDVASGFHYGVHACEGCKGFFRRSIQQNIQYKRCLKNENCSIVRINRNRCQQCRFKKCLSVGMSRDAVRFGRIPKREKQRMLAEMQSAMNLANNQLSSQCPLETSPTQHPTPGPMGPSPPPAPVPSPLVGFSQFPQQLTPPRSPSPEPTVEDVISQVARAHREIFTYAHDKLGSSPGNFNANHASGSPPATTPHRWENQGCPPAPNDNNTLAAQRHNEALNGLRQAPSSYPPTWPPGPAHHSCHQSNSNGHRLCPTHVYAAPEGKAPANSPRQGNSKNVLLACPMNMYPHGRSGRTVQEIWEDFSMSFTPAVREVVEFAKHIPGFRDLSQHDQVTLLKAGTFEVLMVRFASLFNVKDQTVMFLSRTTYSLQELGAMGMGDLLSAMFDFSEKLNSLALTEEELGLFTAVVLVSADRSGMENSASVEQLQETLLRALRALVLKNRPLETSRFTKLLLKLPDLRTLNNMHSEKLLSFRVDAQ
EBNA-1 inh: blocks EBNA-1 binding to DNA | EBNA-1 DNA binding, fluorescence polarization | inhibition, % at 14.8 µM | actives 0.34% (n = 300,000); in the data active = inhibition above about 28%
Active calls of the source: *; . = not tested or not shown; + = active, no number.

SMILES | p47phox inh | ZTA DNA inh | PG9 binder | aDG glyco act | NR1D1 modulator | EBNA-1 inh
CCCn1c(=N)n(CC(=O)c2ccc([N+](=O)[O-])cc2)c2ccccc21 | 9 | 0 | 1 | 1 | 4 | 6
O=C1NN(c2ccccc2)C(=O)/C1=C/c1ccc(Sc2ccc(Cl)cc2)o1 | -4 | 0 | 1 | 2.6* | -6 | 3
Cc1ccc(NC(=O)O/N=C/c2c(C)nn(C(C)(C)C)c2C)cc1Cl | 132* | -2 | 1 | 0 | -1 | -8
O=C(N/N=C/c1ccc2c(c1)OCO2)c1sc2cc(Cl)ccc2c1Cl | 31* | -10 | 3 | 0 | -14 | -12
CCOc1ccccc1C1NC(=O)NC(C)=C1C(=O)OC1CCCCC1 (stereo not given) | -3 | -2 | -1 | 0 | 2 | 0
Cc1ccc(-n2c(SCC(=O)Nc3ccc(S(=O)(=O)Nc4cc(C)nc(C)n4)cc3)nnc2-c2ccc(C(C)(C)C)cc2)cc1 | . | . | . | . | 6 | .
C[C@H](CCC(=O)O)[C@H]1CCC2C3C(CC[C@@]21C)[C@@]1(C)CC[C@@H](O)C[C@H]1C[C@@H]3O (stereo not given in full) | . | . | . | . | -3 | .
CN[C@H]1C[C@H]2c3cc(-c4ccc5c(c4)OCO5)ccc3CCN2C[C@H]1[C@H](C)O | . | . | . | . | -4 | .
C=CCN(Cc1ccc2c(c1)OCO2)C(C#Cc1ccccc1)c1ccccc1C(F)(F)F (stereo not given) | . | . | . | . | -4 | .
CCCCOc1ccc(C(=O)NC2CCCCN(CC)C2=O)cc1 (stereo not given) | . | . | . | . | -2 | .
O=C(Nc1nc2ncccn2c1-c1ccc(F)cc1)C1CC1 | . | . | . | . | -1 | .
COc1ccc(/C=C/S(=O)(=O)NCCc2ccccc2)c(CNC(=O)OC(C)(C)C)c1 | . | . | . | . | -2 | .
Cc1ccc2nc(Cl)c(/C=N/NC(=O)[C@H]3C[C@@H]3c3ccccc3)cc2c1 | 31* | -23 | 0 | 0 | 1 | 8
COc1cnc(-c2ccccn2)nc1NC(C)C | 4 | -13 | -2 | 7.1* | -4 | 6
Cc1ccc(C(=O)Nc2ccc(C(=O)O)cc2)cc1S(=O)(=O)Nc1cccc([N+](=O)[O-])c1 | -4 | -7 | 0 | 0 | 3 | 1
C/C(=N\NC(=O)COc1ccc(C)cc1Br)c1cc([N+](=O)[O-])cs1 | 32* | 6 | -3 | 2 | -2 | -2
O=C1COc2ccc(C(=O)CSc3nnnn3-c3ccccc3)cc2N1 | -6 | -15 | -1 | 0 | -3 | 2
CCN(CC)c1ccc(C=Nc2ccccc2)c(O)c1 | -19 | 5 | 0 | 0 | -6 | 4
COc1ccc(CN2C[C@]3(C=C(C)Cn4c(=O)n(-c5ccccc5)c(=O)n43)N(C(=O)OCc3ccccc3)C2=NC(=O)c2ccccc2)c(OC)c1 | . | . | . | . | 2 | .
CCOc1ccc(S(=O)(=O)Nc2cc(SCC(=O)O)c(O)c3ccccc23)cc1 | . | . | -1 | 3.9* | -1 | .
CCOC(=O)c1ccc(N2CCN(c3ccc(F)cc3)CC2)c(NC(=O)Nc2cccc(OC)c2)c1 | -17 | -6 | -2 | 0 | -2 | 82*
CCN(CC)S(=O)(=O)c1cc(NC(=O)CSc2nnc(-c3cccs3)o2)ccc1C | 52* | -4 | 0 | 0 | 2 | 0
O=C(NC1CCCC1)C1CC(c2ccc(F)cc2)=NO1 (stereo not given) | 60* | -17 | 4 | 0 | 5 | -5
OCCN1CCN(c2nc(-c3ccccc3)c3cc(Br)ccc3n2)CC1 | . | 22 | 8.7* | 1 | -2 | 8
CCc1[nH]c(=O)c(C#N)c2c1CCCC2 | 33* | 4 | 0 | 0 | 2 | 0
CC(=O)Nc1ccc(/C=C/COC(C)=O)cc1C | . | . | . | . | -9 | .
Cc1ccc(OCc2nnc(SCC(=O)Nc3ccc(S(N)(=O)=O)cc3)n2-c2ccc(Cl)cc2)cc1 | . | . | . | . | 0 | .
Cc1ccc(OC(=O)C(C)c2cccc(C(=O)c3ccccc3)c2)cc1 (stereo not given) | 31* | -1 | 1 | 0 | -1 | 0
COc1ccc(NC(=O)CN2C(=O)/C(=C3\SC(=S)N(C4CCS(=O)(=O)C4)C3=O)c3ccccc32)cc1 (stereo not given) | 52* | -11 | -1 | 0 | 7 | -2
